The source of these data is PubChem BioAssay (NCI).

Compounds without any hit were thinned out: in the full panel of roughly 83,000, 20% have a hit.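 The endpoint reported here, percent growth, reads 100 for growth as untreated, 0 for no net growth and -100 for all cells dead.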 Unmarked numbers belong to inactive results. Activity calls are given as the source filed them. The calls were made as follows: active = growth percent below 10; inactive = the rest.

Test systems include HT29 colon; SNB-75 CNS; SNB-19 CNS; U251 CNS; PC-3 prostate; SK-MEL-5 melanoma; UACC-62 melanoma; LOX IMVI melanoma; SK-MEL-28 melanoma; SK-MEL-2 melanoma; EKVX NSCLC; SN12C renal; UO-31 renal; TK-10 renal; ACHN renal; CAKI-1 renal; A498 renal; CCRF-CEM leukemia; MOLT-4 leukemia.
Assay in all cases: NCI-60 one-dose screen, 48 h (100 = growth as untreated, 0 = no growth, -100 = all killed)
What all share (details): 10 µM

For `Nc1nc(-c2ccccc2)cs1`, the growth with HT29 colon was 78.6%; with SNB-75 CNS it was 59.2%; with SNB-19 CNS it was 77%; in the test with U251 CNS, 28.3%; in the test on PC-3 prostate, 25.1%; with SK-MEL-5 melanoma it was 59.1%. In addition, the growth is 53.4% in the test on UACC-62 melanoma; 22% in the test on LOX IMVI melanoma; 87.9% in the test on SK-MEL-28 melanoma; 61.6% with SK-MEL-2 melanoma; 32% in the test on EKVX NSCLC; 68.2% with SN12C renal. Further, the growth with UO-31 renal was 29%; in the test with TK-10 renal, 83.5%; in the test with ACHN renal it was 59.5%; with CAKI-1 renal, 69.9%; in the test on A498 renal, 94.7%; with CCRF-CEM leukemia, 43.3%. In addition, the growth in the test on MOLT-4 leukemia is 35.1%.

`O=c1nc(-c2ccccc2)cc(-c2cc3ccccc3nc2Cl)[nH]1`: the growth was -42.5% (active) with HT29 colon; 26.5% with SNB-75 CNS; 13% in the test on SNB-19 CNS; -72.7% (active) in the test on U251 CNS; 31.8% in the test on PC-3 prostate; 62.2% in the test on SK-MEL-5 melanoma. For the same compound, the growth was 35.1% in the test on UACC-62 melanoma; -87.7% (active) in the test with LOX IMVI melanoma; 71.5% in the test with SK-MEL-28 melanoma; 82.8% in the test on SK-MEL-2 melanoma; 61.6% in the test with EKVX NSCLC; 20.7% in the test on SN12C renal. In addition, the growth with TK-10 renal was 87.7%; in the test on ACHN renal, 39.1%; with CAKI-1 renal, 56.6%; in the test on A498 renal it was 104%; with CCRF-CEM leukemia it was -29.3% (active); in the test with MOLT-4 leukemia, -18.7% (active).

With `CCCCSc1nc(Nc2ccc(/C(C)=N/NC(N)=S)cc2)c(C#N)c(-c2ccccc2)n1`, the growth in the test with HT29 colon was 61.2%; in the test with SNB-75 CNS it was 96.8%; with SNB-19 CNS, 50%; in the test on PC-3 prostate, 28.9%; in the test on SK-MEL-5 melanoma, 54.9%; in the test on UACC-62 melanoma, 64.5%. Moreover, the growth with LOX IMVI melanoma was 5.73% (active); with SK-MEL-2 melanoma, 90.4%; in the test on EKVX NSCLC, 62.5%; with SN12C renal it was 19.8%; with TK-10 renal, 48.8%; in the test on ACHN renal, 14.3%. The growth was 33.5% in the test with CAKI-1 renal, 42.1% with A498 renal, 49.2% in the test with CCRF-CEM leukemia and 47.3% in the test with MOLT-4 leukemia.

Consider `CC(=O)Nc1ccc(-n2cnc3cc(-c4ccc(O)cc4)ccc32)cc1F`, for which the growth is -9.81% (active) in the test on HT29 colon; 24.1% in the test on SNB-75 CNS; 36.2% with SNB-19 CNS; 16.7% in the test on U251 CNS; 22.8% with PC-3 prostate; 12.5% in the test on SK-MEL-5 melanoma. The growth in the test with UACC-62 melanoma is 13.9%; in the test with LOX IMVI melanoma, 27.8%; in the test with SK-MEL-28 melanoma, 49.4%; in the test on SK-MEL-2 melanoma, 36.3%; in the test with EKVX NSCLC, 60.6%; with SN12C renal it was 21.5%. The growth in the test with UO-31 renal was 20.7%; with ACHN renal, 20.4%; with CAKI-1 renal, 17.9%; in the test on A498 renal, 72.4%; in the test with CCRF-CEM leukemia it was 8% (active); in the test with MOLT-4 leukemia, -0.0266% (active).

As for `COc1ccc2nc(Cl)c(-c3cc(-c4ccccc4)nc(=S)[nH]3)cc2c1`, the growth is 43.7% in the test with HT29 colon; 41.5% in the test on SNB-75 CNS; 83.6% in the test on SNB-19 CNS; 87.2% in the test with U251 CNS; 67.3% in the test on PC-3 prostate; 6.49% (active) with SK-MEL-5 melanoma. The growth was 23.2% in the test with UACC-62 melanoma; 60.3% with LOX IMVI melanoma; 50% in the test on SK-MEL-28 melanoma; 9.29% (active) in the test on SK-MEL-2 melanoma; 65.6% in the test on EKVX NSCLC; 75.6% in the test with SN12C renal. In addition, the growth in the test with ACHN renal was 51.3%; in the test on CAKI-1 renal it was 56.9%; with A498 renal it was 87.7%; in the test on CCRF-CEM leukemia, 64.5%; with MOLT-4 leukemia it was 23.8%.

Take `CC(=C(c1ccc(OCCN2CCCCCC2)cc1)c1ccc(OCCN2CCCCCC2)cc1)c1ccc(Cl)cc1`: the growth was -94.8% (active) in the test with HT29 colon; -97.2% (active) in the test with SNB-75 CNS; -99.2% (active) in the test on SNB-19 CNS; -83.3% (active) in the test on PC-3 prostate; -100% (active) in the test with SK-MEL-5 melanoma; -98.3% (active) with UACC-62 melanoma. Moreover, the growth is -100% (active) with LOX IMVI melanoma; -98.5% (active) with SK-MEL-28 melanoma; -91.7% (active) with SK-MEL-2 melanoma; -89.3% (active) in the test on EKVX NSCLC; -92.4% (active) in the test on SN12C renal; -100% (active) in the test on UO-31 renal. For the same compound, the growth in the test on TK-10 renal was -98% (active); with ACHN renal it was -100% (active); in the test on CAKI-1 renal, -100% (active); in the test with A498 renal, -90.9% (active); in the test on CCRF-CEM leukemia it was -61.5% (active).

Take `COc1ccc(Nc2nc(N)n(Cc3cccc(Br)c3)n2)cc1`: the growth in the test with HT29 colon was 31.9%; in the test on SNB-75 CNS, 11.7%; with SNB-19 CNS, 18.6%; in the test on U251 CNS, 24.7%; in the test with PC-3 prostate, 13.1%; in the test with SK-MEL-5 melanoma it was -93.3% (active). Besides, the growth in the test with UACC-62 melanoma is 2.3% (active); in the test on LOX IMVI melanoma, -67.3% (active); with SK-MEL-28 melanoma, 5.84% (active); in the test with SK-MEL-2 melanoma, -35.7% (active); in the test on EKVX NSCLC, 6.36% (active); in the test on SN12C renal, 14.7%. The growth was 0.264% (active) with UO-31 renal; 24.9% in the test with TK-10 renal; 1.18% (active) in the test with ACHN renal; 8.17% (active) in the test with CAKI-1 renal; -19.5% (active) in the test with A498 renal; 10.2% in the test on CCRF-CEM leukemia. Moreover, in the test on MOLT-4 leukemia, the growth was 9.01% (active).

`CC1(C)CC[C@]23CC[C@]4(C)[C@H](CC[C@@H]5[C@@]6(C)CC[C@H](N)C(C)(C)[C@@H]6CC[C@]54C)[C@H]2[C@H]1OC3=O`: the growth is -66.7% (active) in the test with HT29 colon; -75.3% (active) with SNB-75 CNS; -98.7% (active) in the test on SNB-19 CNS; -88.9% (active) in the test with U251 CNS; -57.5% (active) with PC-3 prostate; -100% (active) in the test on SK-MEL-5 melanoma. For the same compound, the growth in the test on UACC-62 melanoma is -96.1% (active); with LOX IMVI melanoma it was -98.9% (active); in the test on SK-MEL-28 melanoma, -100% (active); in the test on SK-MEL-2 melanoma it was -77.2% (active); with EKVX NSCLC, -95.4% (active); with SN12C renal, -96% (active). Also, the growth was -96.7% (active) in the test on UO-31 renal; -90.1% (active) with TK-10 renal; -100% (active) in the test with ACHN renal; -90.3% (active) in the test with A498 renal; -32.4% (active) in the test with CCRF-CEM leukemia.

For `O=C(CSc1nnc(-c2ccc3nc(-c4ccccc4)[nH]c3c2)o1)Nc1ccc(Br)cc1`, the growth was 64.9% with HT29 colon; 99.1% in the test with SNB-75 CNS; 49.7% in the test on SNB-19 CNS; 11.5% with U251 CNS; 61.4% in the test on PC-3 prostate; 86.9% with SK-MEL-5 melanoma. Besides, the growth with UACC-62 melanoma was 59.8%; with LOX IMVI melanoma, -4.8% (active); in the test on SK-MEL-28 melanoma, 76.9%; with SK-MEL-2 melanoma, 81.2%; with EKVX NSCLC, 81.4%; with SN12C renal, 45.8%. For the same compound, the growth was 74.4% in the test on UO-31 renal; 81.3% in the test on TK-10 renal; 63% with ACHN renal; 76.2% in the test on CAKI-1 renal; 101% in the test with A498 renal; 39.4% in the test with CCRF-CEM leukemia. The growth in the test with MOLT-4 leukemia was 16.8%.
